Screens (PubChem BioAssay)
Compounds with a hit are over-represented: about 9.9% of the library has one in this group of screens.
ALDH1A1 block = blocks purified human ALDH1A1 activity. Potency, µM (titrated, usually from 75.3 µM), inactives show at the highest dose activity, negative = inhibition, hits mostly inhibitors. AID 1030. actives 7.3% (n = 220,000). Purified ALDH1A1, NADH fluorescence, propionaldehyde substrate. P00352;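 also: plate controls were no enzyme wells and a reference inhibitor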
Target sequence (P00352 whole entry, looked up): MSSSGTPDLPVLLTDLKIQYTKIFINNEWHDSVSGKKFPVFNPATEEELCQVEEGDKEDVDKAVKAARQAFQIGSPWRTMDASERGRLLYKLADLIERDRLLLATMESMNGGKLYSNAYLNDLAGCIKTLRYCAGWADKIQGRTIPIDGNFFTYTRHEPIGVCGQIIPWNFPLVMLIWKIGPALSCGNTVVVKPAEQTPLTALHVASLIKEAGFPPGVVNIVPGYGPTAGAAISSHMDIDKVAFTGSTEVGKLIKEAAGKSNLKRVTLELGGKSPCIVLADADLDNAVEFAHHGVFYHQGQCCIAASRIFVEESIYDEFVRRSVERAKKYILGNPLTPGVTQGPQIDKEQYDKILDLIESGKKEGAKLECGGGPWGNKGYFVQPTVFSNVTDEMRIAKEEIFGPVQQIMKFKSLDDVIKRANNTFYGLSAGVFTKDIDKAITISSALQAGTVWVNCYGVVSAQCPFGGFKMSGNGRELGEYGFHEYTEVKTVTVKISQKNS
Tau ThT inhib = blocks human tau fibril formation measured by thioflavin T. Potency, µM (top dose mostly 57.4 µM), without a hit: at the top dose activity, negative = inhibition, most hits filed as inhibitors. P10636. actives 2.1% (n = 270,000). recombinant tau K18 P301L, heparin-induced fibrillization, ThT fluorescence; active = well fitted curve in the direction sought with a large enough effect; inconclusive = small, poorly fitted or top-dose-only effect, or another doubt; inactive = no such curve, though single readings can be large; an effect the other way counts as inactive or inconclusive; also: nearly all actives have a fitted effect of over 55% in size
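Using a mix of unlabeled (15 uM) and Alexa 594-labeled (0.24 uM) tau K18 P301L, heparin-triggered fibrillization over 6 hr at 37 C was scored by ThT fluorescence.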
Tau fluor cs = counter-screen for tau fibril formation inhibitors | tau K18 P301L (four-repeat tau fragment) Alexa594 fluorescence, heparin fibrillization | Potency, µM (doses to about 57.7 µM), without a hit: at the top dose activity change, negative = decrease | actives 0.93% (n = 280,000) | AID 1463; active = well fitted curve in the direction sought with a large enough effect; inconclusive = small, poorly fitted or top-dose-only effect, or another doubt; inactive = no such curve, though single readings can be large; an effect the other way counts as inactive or inconclusive; also: nearly all actives have a fitted effect of over 55% in size
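Human K18 P301L tau (15 uM unlabeled plus 0.24 uM Alexa 594-labeled, final) in 100 mM sodium acetate pH 7 was mixed with compound and 20 uM heparin and incubated 6 hr at 37 C.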
Tau FP inhib = inhibitors of human tau fibril formation; P10636; K18 P301L tau heparin fibrillization, Alexa594 FP, 6 h; Potency, µM (series often up to 57.7 µM), inactives show at the top dose activity, negative = inhibition, hits mostly inhibitors; actives 0.39% (n = 280,000); active = well fitted curve in the direction sought with a large enough effect; inconclusive = small, poorly fitted or top-dose-only effect, or another doubt; inactive = no such curve, though single readings can be large; an effect the other way counts as inactive or inconclusive; also: nearly all actives have a fitted effect of over 55% in size
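Human K18 P301L fragment (15 uM unlabeled plus 0.24 uM Alexa 594-labeled) in 100 mM sodium acetate pH 7 with compound, aggregation induced by 20 uM heparin for 6 hr at 37 C. ThT (30 uM) added for 1 hr, then Alexa 594 FP read.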
JMJD2E inh = blocks human JMJD2E demethylase activity; B2RXH2; Potency, µM (titrated, usually from 57.1 µM), without a hit: top-dose activity change, negative = inhibition, most hits filed as inhibitors; actives 1.6% (n = 230,000); JMJD2E catalytic domain, FDH-coupled NADH fluorescence (FDH is formaldehyde dehydrogenase);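 also: 0% = wells with enzyme and -100% = buffer wells without enzyme; nearly all actives have a fitted effect of over 50% in size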
HPGD block = blocks human HPGD enzyme activity | AID 894 | purified HPGD, NADH fluorescence kinetic, PGE2 substrate | Potency, µM, for inactives: at the highest dose activity change, negative = inhibition, hits mostly inhibitors | actives 4.3% (n = 150,000) | P15428
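20 nM HPGD preincubated 15 min at room temperature with compound in 50 mM Tris-HCl pH 8, 0.01% Tween 20. Started with 1 mM NAD+ and 30 uM prostaglandin E2; NADH fluorescence (360/450 nm) read 5 times over 30-s intervals, last minus first.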
* = called active by the depositor; ? = inconclusive; / = no result given; [ ] = another dose, or the depositor's remark. Unless noted, calls follow the shape of the dose curve; as a rule, active = well fitted inhibition curve with a large enough effect (not every such curve was filed as active); inconclusive = small, poorly fitted or top-dose-only effect, or another doubt; inactive = no such curve, though single readings can be large or run the other way. Unless noted, % is scaled to controls: 0 for no effect and ±100 for the full control effect; potency is read from the fitted curve at half-maximal effect.

SMILES	ALDH1A1 block	Tau ThT inhib	Tau fluor cs	Tau FP inhib	JMJD2E inh	HPGD block
Cc1ccc(-n2c(SCC(=O)Nc3cccc(S(N)(=O)=O)c3)nc3ccccc32)cc1	-1%	-19%	?	-15%	-12%	-4%
COc1ccc2[nH]cc(S(=O)(=O)c3ccc(C)c(C)c3)c(=O)c2c1	/	2%	-10%	-10%	/	/
Nc1nc(SCC(=O)Nc2cc(-c3ccccc3)nn2-c2ccccc2)n[nH]1	10µM*	-14%	-19%	3%	-5%	-5%
COc1ccc(C(=O)Nc2ccc(Cl)c(S(=O)(=O)Nc3ccccc3OC)c2)cc1	?	7%	?	?	3%	-29%
Oc1c(N=NC(=S)Nc2ccccc2F)c2ccccc2n1Cc1cccc(Cl)c1	0.4µM*	?	-22%	?	5%	/
CC(=O)c1sc(Nc2nc3cc4c(cc3s2)OCO4)nc1C	?	3.2µM*	?	0%	-13%	/
Cc1ccc(NC(=O)Cn2nc(-c3ccccc3)nc(Cc3ccc(Cl)cc3)c2=O)cc1	/	-1%	-1%	-14%	/	/
CC(=O)c1cc(O)c2ccccc2c1O	/	28µM*	?	?	14µM*	/
C=CCSc1nnc(NC(=O)c2cccc(S(=O)(=O)N3CCOCC3)c2)s1	?	-7%	-5%	1%	-8%	3.5µM*
CC(OC(=O)/C=C/c1ccco1)C(=O)Nc1cccc([N+](=O)[O-])c1 (stereo unspecified)	?	-12%	-20%	4%	-3%	?
CN(C)CCn1c(CO)nc2c1c(=O)n(C)c(=O)n2C	-1%[13.5 µM]	/	/	/	/	-10%
CC(=O)c1ccc(Sc2nnc(C)s2)c([N+](=O)[O-])c1	3%	5%	9%[2.34 µM]	-7%	7%	/
CCCN(CCC)CC(O)Cn1cc(/C=C/C(=O)c2ccc(OC)cc2)c2ccccc21 (stereo unspecified)	/	?	?	-1%	/	/
CN1CCc2c(sc(/N=C/c3c[nH]c4ccccc34)c2C(N)=O)C1	/	10µM*	?	?	?	/
COc1ccc(C(=O)NC(=S)Nc2ccc(N3CCCC3)cc2)cc1	10µM*	?	-22%	2%	-8%	/
CCC(=Nc1ccc(N)cc1)C1=C(O)C(C(=O)OC)C(C)(C)CC1=O (stereo unspecified)	-11%	7.1µM*	?	14µM*	8.9µM*	/
COc1ccc(NS(=O)(=O)c2ccc3oc4ccccc4c3c2)cn1	8.9µM*	9%	?	-5%	-8%	22µM*
O=C(N/N=C1\C(=O)c2cccc3cccc1c23)c1ccc(O)cc1	10µM*	?	?	1%	17%	/
O=C(C1=C[C@H](C2CCCCC2)C[C@H](OCc2ccc(CO)cc2)O1)N1CCN(Cc2ccccc2)CC1	14µM*	?	-5%	6%	?	/
COC(=O)[C@@]1(Cc2ccc(OC)cc2)[C@H]2c3cc(C(=O)N(C)C)n(Cc4ccc(O)c(OC)c4)c3C[C@H]2CN1C(=O)c1ccccc1	-8%	-12%	-9%	-8%	?	-9%
O=C1CCCC(O)=C1N=Nc1ccc(Cl)c(Cl)c1	-12%	?	-10%	7%	-24%	/
C=CCN1C(c2cccc(C(F)(F)F)c2)=CS/C1=C(/C#N)c1nnc(N2CCOCC2)n1-c1ccccc1	14µM*	?	-15%	2%	-1%	-9%
N#C/C(C(=O)c1ccccc1)=C1/SC=C(N)N1c1ccccc1	3.2µM*	28µM*	-29%	?	-19%	20µM*
Cc1c(CCOC(=O)c2cc([N+](=O)[O-])cc([N+](=O)[O-])c2)sc[n+]1CC(=O)c1ccc(Br)cc1	2.5µM*	?	?	5%	?	/
N#Cc1cc2c(nc1SCc1ccccc1)CCCCC2	8%	0%	-14%	-1%	4%	-8%
Cc1cccc(/C(N)=N/OC(=O)N2c3ccccc3Sc3ccccc32)c1	-6%	?	?	7%	14%	18µM*
Cc1ccc(C(=O)/C=C/c2ccc(-c3ccccc3[N+](=O)[O-])o2)cc1	?	8.9µM*	?	-4%	-19%	-17%
